Records with an inconclusive call do not appear. Activity calls are given as the source filed them. Calls follow the shape of the dose curve; as a rule, active = well fitted inhibition curve with a large enough effect; inconclusive = small, poorly fitted or top-dose-only effect; inactive = no such curve, though single readings can be large or run the other way.
% is scaled to controls: 0 for no effect and ±100 for the full control effect.

This test deals with Cytochrome P450 3A7 (Homo sapiens) (UniProt P24462). The test can be described thus: Cytochrome P450 family 3 subfamily A member 7 (CYP3A7) small molecule antagonists: luciferase biochemical qHTS assay (AID 1963596). Also: nearly all actives have a fitted effect of over 40% in size. As to conditions: P450-Glo CYP3A7 enzyme luminescence, 1 h; series mostly up to 57.4 µM; activity change, negative = inhibition: at the top concentration. In short, it runs like this: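 Luminescence read-out (relative luminescence units) after 20 min with detection reagent, which stops the reaction. Enzyme, proluciferin substrate and compound preincubated 10 min, RT; NADPH regeneration system then started 1 h reaction. Ketoconazole as positive control.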
Sequence of Cytochrome P450 3A7 (Homo sapiens) (P24462 whole entry, looked up): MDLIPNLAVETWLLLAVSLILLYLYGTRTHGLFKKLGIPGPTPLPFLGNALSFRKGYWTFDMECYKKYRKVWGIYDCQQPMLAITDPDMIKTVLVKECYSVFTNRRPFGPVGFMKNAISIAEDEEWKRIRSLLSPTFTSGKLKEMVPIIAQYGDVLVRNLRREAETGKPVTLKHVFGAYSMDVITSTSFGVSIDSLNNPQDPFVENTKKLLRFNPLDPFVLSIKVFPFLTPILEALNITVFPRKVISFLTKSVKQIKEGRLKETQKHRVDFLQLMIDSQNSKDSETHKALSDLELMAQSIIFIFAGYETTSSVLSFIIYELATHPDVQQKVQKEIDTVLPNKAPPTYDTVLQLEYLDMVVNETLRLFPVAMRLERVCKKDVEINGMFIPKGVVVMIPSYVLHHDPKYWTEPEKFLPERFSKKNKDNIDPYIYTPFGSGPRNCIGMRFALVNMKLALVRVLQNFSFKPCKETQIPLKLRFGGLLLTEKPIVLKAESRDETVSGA
(In qHTS, concentration-response curves come from the screen itself.)
With `Cc1c(C)n(CCN(C)C)c2ccc(C(=O)OCCN(C)C)cc12`, the “activity change, negative = inhibition” value is -0.197% (inactive). For the compound `CC(NC(=O)CCc1nc2ccccc2c(=O)[nH]1)c1ccccc1` (configuration not stated), the “activity change, negative = inhibition” value is 0% (inactive). In the case of `CC(=O)NC[C@H]1CN(c2ccc(N3CCN(C(=O)CO)CC3)c(F)c2)C(=O)O1` it was -0.16% (inactive). With `O=C(O)C1CSC(C(=O)O)N1` (configuration not stated), the “activity change, negative = inhibition” value is -9.82% (inactive). As to `COc1cccc(-n2nc(C(=O)O)cc2-c2ccc(C3CCCCC3)c(Cl)c2)c1`, the “activity change, negative = inhibition” value was 0% (inactive). Then `CC(C)OC(=O)N1CCC(Oc2ncnc3c2cnn3-c2ccc(S(C)(=O)=O)cc2F)CC1`, with -17.1% (inactive); and `CCOC(=O)c1ccc(NC(=O)c2cc(=O)c3ccc(C)c(C)c3o2)cc1`, with -22.1% (inactive).

For `O=C(c1ccc(OC(F)F)c(C#Cc2ccccn2)c1)N1Cc2cccnc2C1`, the “activity change, negative = inhibition” value is 0% (inactive). Then `Cc1ccc(S(=O)(=O)Nc2nc3n(n2)C(c2ccc(Cl)cc2)C=C(c2ccccc2)N3)cc1` (configuration not stated), with -29.3% (inactive); and `CCCCCCCC(=O)O`, with -6.09% (inactive). In the case of `COc1ccc(NC(=O)Cn2cc(C(=O)c3cccs3)c3ccccc32)cc1` it was 1.58% (inactive); in that of `COCC(=O)N1CCc2cc(-c3csc(NC(=O)c4cc(OC)cc(OC)c4)n3)ccc21`, -13% (inactive); in that of `NS(=O)(=O)c1ccc(NC(=O)Nc2ccc(F)cc2)cc1`, -0.134% (inactive). Then `C[C@@H]1CN(Cc2ccccc2)C[C@H]1c1nc2c(cnn2C2CCOCC2)c(=O)[nH]1`, with 1.87% (inactive); and `CCCCC(CC)COC(=O)CC(C(=O)OCC(CC)CCCC)S(=O)(=O)O` (configuration not stated), with 0% (inactive). For the compound `C=CC1=C(C(=O)O)N2C(=O)[C@@H](NC(=O)/C(=N\O)c3csc(N)n3)[C@H]2SC1` (stereo in doubt), the “activity change, negative = inhibition” value was -8.65% (inactive). In the case of `COc1ccc(C#Cc2ccc(C(=O)N3CCC[C@@H](O)C3)c(F)c2)cc1` it was -7.99% (inactive).

Source of the values: PubChem BioAssay (NCATS).
